Assay results: PubChem BioAssay AID1985 (Southern Research Specialized Biocontainment Screening …, 2009)
Screen size: about 2,300 compounds; about 1,000 (43%) were called active. The rule behind the calls is not given here. The set was probably picked from earlier hits. The list shows a part of the results. Measured potencies and affinities stand elsewhere.

Assay: modified counter assay using GFP fluorescence, PhoP regulon inhibitor project, dose response (AID 1985)
Details: S. Typhi, 4 h; series mostly up to 150 µM

SMILES	outcome
O=C(N/N=C/c1cccnc1)c1cccc(Cl)c1	inactive
Nc1nonc1-n1nnc(C(=O)N/N=C/c2ccccc2O)c1CN1CCCC1	inactive
Nc1cc(=O)[nH]c(=S)n1-c1cccc(C(F)(F)F)c1	inactive
O=C1c2[nH]nc(-c3ccccc3O)c2C(c2ccc(F)cc2)N1CC1CCCO1 (stereo unspecified)	inactive
C=CCNC(=O)NC(=O)COC(=O)/C(C#N)=C/c1ccc(OC)cc1	inactive
N#CCCn1ncc2ccccc21	inactive
Cc1c(C)c2ccc(OC(C)C(=O)N[C@@H](Cc3c[nH]c4ccccc34)C(=O)O)c(C)c2oc1=O (stereo partly specified)	inactive
Cc1ccc(N=Cc2cc(Br)cc(Cl)c2O)cc1	inactive
CCN(CC)Cc1c(C(=O)N/N=C/c2cccc3ccccc23)nnn1-c1nonc1N	inactive
COc1ccc(/C=N/NC(=O)c2cccnc2)cc1	inactive
Cc1cc(C(=O)Cn2cncn2)c(C)n1CCc1ccc(F)cc1	inactive
O=C(CCN1CCOCC1)Nc1ccccc1	inactive
COc1ccc(Cl)cc1NC(=O)CCN1CCOCC1	inactive
CCCNC(=O)COc1ncnc2sc(C)c(C)c12	inactive
Cc1cc(C)cc(N(C(=O)CNC(=O)c2cccs2)C(C(=O)NC2CCCC2)c2cccnc2)c1 (stereo unspecified)	inactive
Cc1c(C2(O)C(=O)Nc3ccc(F)cc32)c(=O)n(-c2ccccc2)n1C (stereo unspecified)	inactive
C=CCOC(=O)C1=C(C)NC2(O)c3ccccc3C(=O)C12O (stereo unspecified)	inactive
N#C/C(=C\c1ccc(O)c(O)c1)C(=O)NCc1ccccc1	inactive
Cn1c(CN2CCCC2)nc2cc(NC(=O)COc3ccc(Cl)cc3)ccc21	inactive
CCc1nn(CCCN2CCN(c3cccc(Cl)c3)CC2)c(=O)n1CCOc1ccccc1	inactive
CC1CCN(CCCCOc2ccc(Cl)cc2)CC1	inactive
Cc1c(C)n(C)c2ccc(C(=O)NCCCN3CCCC3)cc12	inactive
Cc1ccc(-c2nnc3sc(-c4ccncc4)nn23)cc1	inactive

SMILES	outcome
COc1ccc(C2C(C(=O)N3CCC4(CC3)OCCO4)CC(=O)N2c2ccc(OC)cc2)cc1 (stereo unspecified)	inactive
O=C(c1ccc2c(c1)[nH]c(=S)n1c3ccccc3nc21)N1CCN(c2cccc(Cl)c2)CC1	inactive
O=S(=O)(Nc1ncccn1)c1ccc(NC(=S)Nc2ccccc2Cl)cc1	inactive
Cc1ccc(C)c(SCC(=O)Nc2ccc(S(=O)(=O)Nc3ncccn3)cc2)c1	inactive
COC(=O)Cc1ccc(NC(=S)NCc2ccc(Cl)cc2)cc1	inactive
COc1cc(NS(=O)(=O)c2ccc(NC(=S)Nc3ccccc3)cc2)nc(OC)n1	inactive
CCNC(=S)Nc1cccc(S(=O)(=O)Nc2ccccc2OC)c1	inactive
NC(N)=NC(N)=Nc1cccc2ccccc12	inactive
CCNC(=O)c1ccc(C2SCC(=O)N2CCc2ccccc2)cc1 (stereo unspecified)	inactive
COc1ccc(NC(=O)CN(C)S(=O)(=O)c2ccc(Cl)cc2)cc1Cl	inactive
COc1cccc(NC(=O)COC(=O)Cc2ccccc2[N+](=O)[O-])c1	inactive
Oc1ccccc1N=Cc1c(O)ccc2oc3c(c12)CCCC3	inactive
CC(=O)NCc1ccc(C(=O)CSc2nnc(-c3ccncc3)n2Cc2ccccc2)o1	inactive
Cc1[nH]c2ccccc2c1/C=N/Nc1nc2ccccc2[nH]1	inactive
O=C(CN(CCc1ccccc1)C(=O)CNS(=O)(=O)c1ccc(F)cc1)NCC1CCCO1 (stereo unspecified)	inactive
COc1ccc(/C=N/NC(=O)c2ccc3c(c2)OCO3)cc1	inactive
OCn1ncn(-c2ccccc2)c1=S	inactive
CCN(CC)/C(N)=N/c1nc(C)cc(C)n1	inactive
c1ccc(-c2nnc(-c3c[nH]c4ccccc34)nc2-c2ccccc2)cc1	inactive
COC(=O)c1ccc(S(=O)(=O)N2CCC(c3nc4ccccc4o3)CC2)cc1	inactive
Cc1cc(N2CCN(C3CCCCC3)CC2)nc2cccc(O)c12	inactive
O=C(CN1C2=NCCCN2c2ccccc21)c1ccc2c(c1)OCO2	inactive
O=C(CN1C2=NCCCN2c2ccccc21)c1ccc([N+](=O)[O-])cc1	inactive

SMILES	outcome
CC(C)N=C1NN=C(c2ccc(F)cc2)CS1	inactive
COc1ccc(CCn2c(=N)c(C(=O)NCC3CCCO3)cc3c(=O)n4ccccc4nc32)cc1 (stereo unspecified)	inactive
COc1ccc(Nc2nc(NCC3CCCO3)c3ccccc3n2)c(OC)c1 (stereo unspecified)	inactive
Cc1cccn2c(=O)c3cc(C(=O)NCC4CCCO4)c(=N)n(C4CCCC4)c3nc12 (stereo unspecified)	inactive
Cn1cc(S(=O)(=O)NCC2CCCO2)c(=O)n(C)c1=O (stereo unspecified)	inactive
COc1ccc(Cn2c(=N)c(C(=O)NCC3CCCO3)cc3c(=O)n4ccccc4nc32)cc1 (stereo unspecified)	inactive
COc1ccc(Nc2nnc(SCC3CCCO3)s2)cc1 (stereo unspecified)	inactive
COc1ccccc1Nc1nc(NCC2CCCO2)c2ccccc2n1 (stereo unspecified)	inactive
CCN(CC)S(=O)(=O)c1cc(NC(=O)C2Cc3ccccc3C(=O)O2)ccc1C (stereo unspecified)	inactive
Cc1cccc(N2C(=O)CS/C2=N\NC(=O)c2ccc(Br)cc2)c1C	inactive
O=C1CSC(=S)N1c1cccnc1	inactive
O=C1c2ccc3c4c(ccc(c24)C(=O)N1c1cccc(O)c1)C(=O)N(c1cccc(O)c1)C3=O	inactive
Cc1c(C(=O)O)sc(=S)n1-c1ccc(Cl)cc1	inactive
Cc1nn(C)c(C)c1NC(=O)c1ccc(S(=O)(=O)N(C)C)cc1	inactive
COc1ccc(CCNC(=O)Cn2c(=O)n(CC3CCCO3)c(=O)c3ccccc32)cc1OC (stereo unspecified)	inactive
O=C(CSCc1ccccc1)Nc1cccc(C(=O)Nc2ccc(C(=O)O)cc2)c1	inactive
O=C(Nc1ccc(F)cc1)c1ccc2snnc2c1	inactive
CC(C)[C@@H](C(=O)NC1CCCC1)N1C(=O)N2CCc3c([nH]c4ccccc34)[C@@]2(C)C1=O	inactive
[O-][n+]1onc2c1CCc1[nH]c(-c3ccccc3)nc1-2	inactive
COc1ccc(C(=O)Oc2ccc(/C=N/O)cc2)cc1	inactive
COc1ccc(NC(=O)C(Cc2ccccc2)n2cccc2)cc1 (stereo unspecified)	inactive
COc1cc(/C=C/C(=O)O)cc2c1OCCO2	inactive
CC(=O)c1cc(O)c2ccccc2c1O	inactive

SMILES	outcome
CCOC(=O)N1CCN(C(=S)NC(=O)c2ccc(Br)cc2)CC1	inactive
CCN1CCN(C(=O)Nc2ccc(Cc3ccc(NC(=O)N4CCN(CC)CC4)cc3)cc2)CC1	inactive
CN1CCCN(S(=O)(=O)c2ccc3c(c2)OCCO3)CC1	inactive
O=C(Nc1ccc(Cl)cc1)N1CCCN(Cc2ccccc2F)C1	inactive
O=C(Cn1c(=O)oc2cc(S(=O)(=O)N3CCCC3)ccc21)N1CCN(c2ccccc2F)CC1	inactive
Cc1oc2c(O)c(O)ccc2c(=O)c1-c1ccccc1	inactive
CCCC(=O)N1CCN(c2ccc(NC(=S)NC(=O)c3cccc(C)c3)cc2)CC1	inactive
CCCNC(=O)C1CCN(c2ccc(S(=O)(=O)N3CCOCC3)cc2Cl)CC1	inactive
CCN(CC)S(=O)(=O)c1ccc(N2CCOCC2)c(C(=O)O)c1	inactive
CCOc1ccc2nc(NC(=O)C3=NNC(=O)CC3)sc2c1	inactive
Cc1ccccc1Oc1ccc(Oc2ccccc2C)nn1	inactive
CC(=O)c1cccc(NC(=O)CCC2CCCC2)c1	inactive
Cc1ccc(NC(=O)CCNC(=O)c2ccccc2)cc1F	inactive
O=C(c1ccc2c3c(cccc13)CC2)C1CCCN(Cc2ncc[nH]2)C1 (stereo unspecified)	inactive
COCC1CCCN(Cc2cn[nH]c2-c2cc3ccccc3o2)C1 (stereo unspecified)	inactive
COc1ccccc1NC(=O)CSC1CC(=O)N(c2ccc3c(c2)OCO3)C1=O (stereo unspecified)	inactive
NS(=O)(=O)c1ccc(CCNS(=O)(=O)c2cccc(C(=O)O)c2)cc1	inactive
COc1cccc(C(=O)CC(=O)C(=O)Nc2cc(OC)c(OC)c(OC)c2)c1	inactive
Cc1ccc(/C=C2\SC(=S)N(c3cccnc3)C2=O)o1	inactive
COc1ccc(OC)c(NC(=O)CSc2nnc3ccc(-c4ccncc4)nn23)c1	inactive
Cn1c(CN2CCCCC2)nc2cc(NS(=O)(=O)c3ccc(Cl)cc3)ccc21	inactive
CCOC(=O)C1=C(C)NC(=O)NC1c1ccc(NC(C)=O)cc1 (stereo unspecified)	inactive
COC(=O)CNC(=O)c1ccc(=O)oc1	inactive

SMILES	outcome
CN1CCCN(C(=O)COc2ccc(F)cc2Cl)CC1	inactive
CN1CCN(c2ccc(C(=O)c3cn(-c4ccc(F)c(Cl)c4)nn3)cc2)CC1	inactive
CN1CCC(=C2c3ccccc3C=Cc3ccccc32)CC1	inactive
CCn1c(-c2ccncc2)n[nH]c1=S	inactive
COc1cc(C)c(Cl)cc1S(=O)(=O)n1cnc(C)c1	inactive
Cn1c(=NC(=O)COc2ccccc2)sc2cccc(F)c21	inactive
O=[N+]([O-])c1ccc(O)c2ncccc12	inactive
C#CC(=O)N(c1cccc(OC)c1)C(C(=O)NC1CCCC1)c1cccs1 (stereo unspecified)	inactive
CCN(CC)CCSc1nnc2c3ccccc3n(Cc3ccccc3)c2n1	inactive
C=CCn1c(C)cc(C(=O)CSc2n[nH]c(N)n2)c1C	inactive
O=[N+]([O-])c1ccc(N2CCNCC2)cc1NCc1cccnc1	inactive
Cc1nc2scc(C)n2c(=O)c1S(=O)(=O)N1CCN(c2cccc(C(F)(F)F)c2)CC1	inactive
COc1nnc(-c2ccc(N3CCOCC3)c(NC(=O)c3ccc(C)cc3)c2)c2ccccc12	inactive
CN(C)CCCN(C(=O)c1cc2cc([N+](=O)[O-])ccc2s1)c1nc2cc3c(cc2s1)OCCO3	inactive
CCSC1=NCN(CCCC(=O)O)CN1	inactive
COc1cc(C(=O)N/N=C/c2coc3ccccc3c2=O)cc(OC)c1OC	inactive
CC(C)C(c1nnnn1Cc1ccccc1)N(CCCO)Cc1cc2cc3c(cc2[nH]c1=O)OCO3 (stereo unspecified)	inactive
CC(C)Cc1nc(N2CCOCC2)c(C#N)c2c1COC(C)(C)C2	inactive
CCNC(=S)N1CCN(CC)CC1	inactive
